# Assay outcomes as filed in PubChem.
# In the library only some 6.6% were active in any assay of this set; here they are far more common.
# KB-V1 MDR tox = kills drug-selected multidrug resistant KB-V1 cells; KB-V1 MDR cells viability, CellTiter-Glo, 72 h; Potency, µM (top dose mostly 46.1 µM), hits mostly cytotoxic; 3.4% of 400,000 active; further: on the % scale 0 is the no-effect control and ±100 the full control effect; nearly all actives have a fitted effect of over 60% in size
#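 Readout: CellTiter-Glo luminescence, 10 min after addition. Cells: KB-V1 MDR subline, 72 h at 37 degrees C with compound. Analysis: corrected, normalized data fitted to concentration-effect curves.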
# MCF10A rerep = induces DNA re-replication in MCF 10a normal breast cells | MCF 10A DNA re-replication, Hoechst nuclear intensity, 48 h | Potency, µM (highest dose often 46.1 µM), without a hit: top-dose activity, positive = re-replication, usual class: activators | 2.9% of 350,000 active | AID 624296; further: % of control where 0% means no effect; nearly all actives have a fitted effect of over 50% in size
# TSG101-PTAP inh = blocks PTAP/TSG101 interaction to inhibit HIV-1 budding. Q99816. Fluorescence polarization, FITC-PTAP peptide / Tsg101 binding. Potency, µM (top dose mostly 115 µM), inactives show top-dose activity change, negative = inhibition, usual class: inhibitors. 340,000 tested, under 10 active. AID 493005; active means well fitted inhibition curve with a large enough effect in the main read-out, with a control signal flat, not every such curve was filed as active; inconclusive means small, poorly fitted or top-dose-only effect, or effect the other way, or a change in a side signal; inactive means no such curve, though single readings can be large or run the other way; further: % of control where 0% means no effect
# Target sequence (Q99816 whole entry, looked up): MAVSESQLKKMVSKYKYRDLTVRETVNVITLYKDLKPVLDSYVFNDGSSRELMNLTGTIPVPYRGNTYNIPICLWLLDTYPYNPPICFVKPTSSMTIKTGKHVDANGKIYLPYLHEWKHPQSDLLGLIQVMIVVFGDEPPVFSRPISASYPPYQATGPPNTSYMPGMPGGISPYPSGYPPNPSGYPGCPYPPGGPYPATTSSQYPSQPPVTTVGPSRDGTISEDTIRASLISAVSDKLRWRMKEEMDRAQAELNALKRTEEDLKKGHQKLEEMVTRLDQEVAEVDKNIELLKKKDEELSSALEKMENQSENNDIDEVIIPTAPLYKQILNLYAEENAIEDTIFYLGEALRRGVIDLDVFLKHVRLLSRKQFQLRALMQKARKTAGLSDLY
#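 Fluorescence anisotropy tracks displacement of a FITC-tagged PTAP peptide (50 nM) from the Tsg101 binding domain (10 uM), following a 20 min room-temperature incubation at pH 7.5.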
# SW480 rereplic = induces DNA re-replication in SW480 colon adenocarcinoma cells; SW480 DNA re-replication, Hoechst DNA content imaging, 48 h; Potency, µM (series often up to 46.1 µM), for the others: at the top dose re-replication activation, most hits filed as activators; 1.8% of 340,000 active; AID 624297; further: % of control where 0% means no effect; nearly all actives have a fitted effect of over 55% in size
#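 250 cells/well; 23 nL cpd via pin tool; 48 hr, 37 C, 5% CO2; Hoechst 40 min; imager read of total nuclear intensity, ex 405/em 500-530 nm.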
# RGS4 inhibitor = inhibitors of human regulator of G protein signaling 4; AID 504845; Potency, µM (highest dose often 114 µM), for the others: at the top dose activity change, negative = inhibition, most hits filed as inhibitors; 0.039% of 390,000 active; P49798; Transcreener GDP fluorescence polarization, RGS4-accelerated GTP hydrolysis; further: on the % scale 0 is the no-effect control and ±100 the full control effect; nearly all actives have a fitted effect of over 75% in size
# Target sequence (P49798 whole entry, looked up): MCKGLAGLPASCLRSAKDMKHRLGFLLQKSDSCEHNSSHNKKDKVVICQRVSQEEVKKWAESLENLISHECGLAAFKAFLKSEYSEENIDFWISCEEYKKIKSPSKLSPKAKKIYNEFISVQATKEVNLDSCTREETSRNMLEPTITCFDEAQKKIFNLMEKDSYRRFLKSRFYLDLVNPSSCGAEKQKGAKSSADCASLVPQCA
#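 MLSMR compounds (23 nl, pin-transferred) preincubated 10 min at room temperature with a 500nM (2x) first reagent, then RGS4 at 900nM (2x) plus Transcreener GDP mix added; fluorescence polarization (620/688 nm) read before and after 90 min at 30 °C.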
# KB-3-1 cytotox = kills parental KB-3-1 adenocarcinoma cells; KB-3-1 viability, CellTiter-Glo ATP luminescence, 72 h; Potency, µM (top dose mostly 46.1 µM), actives largely listed as cytotoxic; 1.4% of 400,000 active; further: on the % scale 0 is the no-effect control and ±100 the full control effect; nearly all actives have a fitted effect of over 60% in size
#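 Parental KB-3-1 viability, qHTS format: 72 h compound exposure, 37 °C; CellTiter-Glo; media-only wells and DMSO plates as controls; concentration-effect fits on corrected data.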
# Numbers without * were called inactive; i = inactive; u = inconclusive; x = no result given; ! = a repeat was not active; [ ] = another dose, or the depositor's remark. Unless noted, the call rests on the fitted dose curve; in most records, active means well fitted curve in the direction sought with a large enough effect; inconclusive means small, poorly fitted or top-dose-only effect, or another doubt; inactive means no such curve, though single readings can be large; an effect the other way counts as inactive or inconclusive. Potency means the concentration at half of the fitted maximal effect.
SMILES,KB-V1 MDR tox,MCF10A rerep,TSG101-PTAP inh,SW480 rereplic,RGS4 inhibitor,KB-3-1 cytotox
O=C(C1CCN(S(=O)(=O)c2ccc(Br)s2)CC1)N1CCN(c2cccc(Cl)c2)CC1,i,x,x,x,-16%,i
COc1ccccc1-c1cc(C(F)(F)F)nc(S(C)(=O)=O)n1,u,4.1µM*,-1%,u,u,u
CCn1nc(C)c2c(-c3ccccc3)cc(=O)n(C(C)C(=O)Nc3cccc(F)c3)c21 (configuration not stated),u,x,x,x,-19%,i
CC(=O)N1N=C(c2cccc([N+](=O)[O-])c2)OC1(C)CC(=O)Nc1ccccc1 (configuration not stated),21µM*,10%,-1%,4%,4%,i
Cc1ccc(-c2nnn(CC(=O)N3CCCc4ccccc43)n2)cc1,i,3%,-6%,3%,-29%,i
NNC(=O)[C@@H]1C[C@@H]1c1ccccc1,i,6%,-4%,0%,-4%[11.4 µM],i
O=C(CN1Cc2ccccc2C1=O)Nc1cc(F)ccc1F,i,x,x,x,22%,i
Cc1cc2c(cc1C)NC(c1c(C)n(C)n(-c3ccccc3)c1=O)C1=C(CC(C)(C)CC1=O)N2 (configuration not stated),i,11µM*,u,-3%,-26%,i
Nc1ccc(Cl)c(S(=O)(=O)Nc2cccc(Cl)c2)c1,i,0.18µM*,-4%,-63%,-27%,i
O=C(Nc1ccc(OCc2cc(=O)n3ccccc3n2)cc1)c1ccccc1Cl,x,x,x,x,-7%,x
O=C(Nc1sc2c(c1C(=O)O)CCCCC2)c1ccccc1F,i,13%,-5%,7%,-14%,12µM*
COc1ccc(CC(=O)Nc2ccc3nc(Nc4ccc(OC)cc4)cc(C)c3c2)cc1,i,x,x,x,-27%,u
COc1ccc(C(=O)N/N=C\c2ccc(OC)c(COc3ccccc3Br)c2)c(OC)c1,16µM*,-28%,-6%,135%,-1%,u
Cc1nnc(NC(=O)c2ccc(S(=O)(=O)N3CCCCC3C)cc2)o1 (configuration not stated),u,15%,0%,17%,26%,i
O=[N+]([O-])c1ccc(Cl)c(/C=N/N2CCN(c3ccccc3)CC2)c1,i,6%,-8%,3%,3%,i
C=C(C)CNC(=S)NNC(=O)c1ccco1,i,16µM*,-12%,1.8µM*,-5%,i
COc1ccc2nc(NC(=O)CCn3cccc3)sc2c1,18µM*,2%,-7%,1%,-44%,i
CCOc1ccc(CNCc2c(C(=O)O)c(C)n(Cc3ccc(C)cc3)c2C)cc1,u,x,x,x,2%,i
COc1ccc2c(c1OC)C(=O)N1c3cccc(Cl)c3C(=O)OC21 (configuration not stated),i,1.3µM*,-7%,0.65µM*,-11%,i
Cc1cc(SCn2nnc3ccccc3c2=O)nc2ccccc12,16µM*,25%,-1%,0%,10%,i
CCOCc1cc(C2NC(=O)NC(C)=C2C(=O)OCC)ccc1OC (configuration not stated),i,-14%,-7%,-2%,16%,i
O=C(COc1ccccc1Br)N1CCN(c2ccccc2)CC1,18µM*,14%,-3%,7%,10%,i
N#C/C(=C\c1c(Oc2ccccc2Cl)nc2ccccn2c1=O)C(=O)NC1CCS(=O)(=O)C1 (configuration not stated),u,u,-5%,u,-24%,i
O=C(Nc1ccc(Cl)c(C(F)(F)F)c1)c1ccco1,u,u,6%,15%,-1%,i
O=C1CC2c3ccccc3CCN2C(=O)CN1Cc1ccccc1 (configuration not stated),i,x,x,x,x,i
SMILES,KB-V1 MDR tox,MCF10A rerep,TSG101-PTAP inh,SW480 rereplic,RGS4 inhibitor,KB-3-1 cytotox
Cn1c(-c2ccc(Br)o2)nc2ccccc21,u,-3%,-2%,5%,-29%,26µM*!
CC1=[N+](C)c2c(ccc3cccnc23)C1(C)C,u,u,-3%,u,u,10µM*
Cc1ccc(-c2nn(-c3cccc([N+](=O)[O-])c3)c3c2cnc2ccc(F)cc23)cc1,i,x,x,x,3%,i
Cn1c2ccccc2c(=O)c2cc(C#Cc3ccc(N)cc3)ccc21,i,-3%,-4%,u,-14%,i
Cn1c(=O)c2c(nc3n(-c4ccc(O)cc4)c(-c4ccc(Br)cc4)cn23)n(C)c1=O,i,x,x,x,-9%,i
CCc1ccc(-n2c(=O)c3ccc(C(=O)NCCc4ccccc4)cc3n(Cc3ccccc3C#N)c2=O)cc1,i,x,x,x,-44%,i
O=C(Nc1ccc(F)cc1)C1CCN(c2nc3ccccc3n3cccc23)CC1,x,x,x,x,-19%,x
N=c1ccn(Cc2ccc(F)cc2)cc1,i,13%,-3%,-4%,22%,5.8µM*
CC(=O)c1cc2c(cc1NS(=O)(=O)c1ccc(C)cc1)OCCO2,16µM*,15µM*,0%,u,2%,i
CCOCCCNC(=O)c1ccc(Cn2c(=S)[nH]c3c([nH]c4ccc(OC)cc43)c2=O)cc1,i,-18%,-6%,u,-9%[56.9 µM],i
Cc1cccc(N2CCN(C(=O)C3CCCN(S(=O)(=O)c4ccc(Br)s4)C3)CC2)c1C (configuration not stated),x,x,x,x,-10%,x
